Screening results (PubChem BioAssay)
The sample as a whole holds a higher share of hits than the screen did.
RMI-FANCM inh = disruptors of RMI1/RMI2 association with MM2 peptide – biochemical, fluorescence polarization, human, primary screen | RMI core complex with F-MM2 peptide; hits give low values | FP signal (polarization) at 33 µM | actives 0.58% (n = 70,000); in the data active = FP signal below about 40
Large screens that a line does not name were inactive; ! = not confirmed by another sample.

O=C(CN1CCN(Cc2nc(-c3ccco3)cs2)CC1)N1CCOCC1	none
O=C(Cc1ccc2c(c1)OCO2)N(Cc1ccccc1)c1nc2ccc(Cl)cc2s1	none
O=C(O)c1cccc2c1-c1ccc(I)cc1C2	none
O=C(CN1CCN(Cc2nc(-c3ccco3)cs2)CC1)N1CCCC1	RMI-FANCM inh 40
COc1ccc2nc(-c3ccc(F)c(NC(=O)c4ccco4)c3)cn2n1	none
O=C(/C=C/c1ccco1)c1c(-c2ccccc2)c2cc(Br)ccc2[nH]c1=O	none
COc1ccc(/C=N\Nc2nc(-c3cccs3)cs2)cc1	none
O=C(Nc1cccc(C(F)(F)F)c1)OCCSc1ccc([N+](=O)[O-])c2nonc12	RMI-FANCM inh 7
CC(C)NC(=O)CC1S/C(=N\N=C/c2ccc([N+](=O)[O-])cc2)NC1=O (centres undefined)	none
COc1ccc2nc(-c3ccc(F)c(NC(=O)c4ccccc4C)c3)cn2n1	none
COc1ccc(-c2cc(-c3ccccc3)nc3sc(C(=O)Nc4nsc(-c5ccccc5)n4)c(N)c23)cc1OC	none
COc1ccc(-c2nc3c(c(SCC(=O)Nc4ccc(C)c(C)c4)n2)Cc2cccc(C)c2O3)cc1	none
O=C(Nc1cnc2ccccc2c1)C1CCN(c2ccc(-c3ccco3)nn2)CC1	RMI-FANCM inh 26
CCc1c2c(nc3sc(C(=O)c4ccc(Cl)c(Cl)c4)c(N)c13)CC(C)(C)CC2=O	RMI-FANCM inh -31
CC(=O)[C@]1(O)Cc2c(O)c3c(c(O)c2[C@@H](O[C@H]2C[C@H](N)[C@H](O)[C@H](C)O2)C1)C(=O)c1ccccc1C3=O	none
O=C(C1=C(Cl)c2cccc3cccc(c23)C1=O)c1ccccc1	none
O=C(NCC(c1ccsc1)N1CCc2ccccc2C1)C(=O)Nc1ccc(OC(F)(F)F)cc1 (centres undefined)	none
COC(=O)c1sc2ccccc2c1NC(=O)c1ccc(Br)s1	none
Cc1c(C(=O)N2CCN(C3c4ccccc4-c4ccccc43)CC2)cnn1-c1ccccc1	none
O=C(c1cccs1)N1CCN(c2ccc(-c3ccc(F)cc3)nn2)CC1	none
Fc1ccc(-c2nc(=S)c3c([nH]2)Oc2ccc(Br)cc2C3)cc1	RMI-FANCM inh 26
CC(Oc1ccc2c(c1)OCO2)C(=O)NCCOc1ccccc1 (centres undefined)	none
CC(=O)Nc1ccc2nc(NC(=O)c3ccccc3Br)sc2c1	none
O=C(CCc1nc2sc3c(c2c(=O)[nH]1)CCCCC3)N1CCN(c2ccccc2F)CC1	none
C=Cc1c(C)c2cc3[nH]c(cc4nc(cc5nc(cc1[nH]2)C(C)=C5CCC(=O)O)C(CCC(=O)O)=C4C)c(C)c3C=C	none
N#C/C(=C\Nc1ccc(S(=O)(=O)NC(N)=O)cc1)c1nc(-c2ccc(Cl)cc2)cs1	RMI-FANCM inh 15
O=C(NCCN1CCn2cc(OCc3ccccc3)c(=O)cc2C1=O)c1ccncc1	none
Cn1c(C2CCCN(S(C)(=O)=O)C2)nn(CC(=O)N2CCOCC2)c1=O (centres undefined)	none
O=C(CSc1ccc([N+](=O)[O-])cc1[N+](=O)[O-])Nc1cccc(C(F)(F)F)c1	RMI-FANCM inh 14
COc1ccc(-c2cc(-c3ccc(Cl)cc3)nc3sc(C(=O)NCCc4ccccc4)c(N)c23)cc1	RMI-FANCM inh -12
CCNc1nc(SCc2ccc([N+](=O)[O-])cc2)nc2sc3c(c12)CCC(C)C3 (centres undefined)	none
CCOC(=O)CCC(=O)NCc1ccc2[nH]c3c(c2c1)CCCC3	none
COC(=O)Nc1ccc2c(c1)NC(=O)C(C)(C)CO2	none
CCN1CCCc2cc(CCNC(=O)C(=O)NCCC3=CCCCC3)ccc21	none
c1ccc2c(c1)Nc1nc3ccccc3nc1O2	none
COc1cc(/C=N\n2c(C)nc3c(ncn3-c3ccccc3)c2=O)cc(OC)c1OC	none
CCOc1ccc(-c2csc(N/N=C\c3ccc(OC)c(OC)c3)n2)cc1	RMI-FANCM inh 16
C[C@]12CC[C@@H]3c4ccc(OS(=O)(=O)O)cc4CC[C@H]3[C@@H]1CCC2=O	RMI-FANCM inh 33!
CC(=O)Nc1ccc(NC(=O)CSc2ccc(S(=O)(=O)C(F)(F)F)cc2[N+](=O)[O-])cc1	none
CC(O)CNC(=O)C(=O)NCC(c1ccco1)N1CCOCC1 (centres undefined)	none
CCOc1ccc(-c2cc(C(=O)N/N=C\c3cccc([N+](=O)[O-])c3)[nH]n2)cc1OC	none
Cn1c(SCc2ccc([N+](=O)[O-])cc2)nc2c(c1=O)SCC2	none
CCOC(=O)CNC(=O)C(=O)c1c(C)n(C)c2ccccc12	none
Cc1onc(-c2ccccc2Cl)c1C(=O)NCC(c1ccsc1)N1CCc2ccccc2C1 (centres undefined)	none
OCCN1CCN(c2cc(-c3ccccc3)nc3c(-c4ccc(Cl)cc4)cnn23)CC1	RMI-FANCM inh 28
Cc1nnsc1C(=O)N=S(C)(C)=O	none
O=C(O)c1ccccc1C(=O)N1CCN(C2c3ccccc3-c3ccccc32)CC1	RMI-FANCM inh 32
NNC(=O)c1nn(-c2ccccc2)c(=O)c2c(N)scc12	RMI-FANCM inh 24
CCOc1cccc2c1Oc1[nH]c(-c3cccc(OC)c3O)nc(=S)c1C2	RMI-FANCM inh 12
CC(=O)Nc1cccc(NC(=O)C(=O)NC2CCCC2)c1	none
CC(C)(C)c1cc(N2CCN(C3CCCC3)CC2)n2ncc(-c3ccccc3)c2n1	none
N/C(=N\OC(=O)Nc1cccc(C(F)(F)F)c1)c1ccno1	none
COc1ccc(N2CCN(C(=O)c3ccccc3C(F)(F)F)CC2)nn1	none
Cc1cc(F)ccc1S(=O)(=O)ON1C(=O)c2ccccc2C1=O	RMI-FANCM inh 27
CCN1C(=O)Cc2cc(NS(=O)(=O)c3ccc(F)cc3C)ccc21	none
COCC(=O)N1CCCc2ccc(NS(=O)(=O)c3ccc(OC)c(F)c3)cc21	none
O=c1c2cnn(-c3ccccc3)c2nnn1/N=C\c1ccc([N+](=O)[O-])cc1	none
CSc1nnc(Sc2ncc([N+](=O)[O-])s2)s1	RMI-FANCM inh 2
NC(=O)N1c2ccccc2CC(=O)c2ccccc21	RMI-FANCM inh -8!
O=C(Cn1nnc(N2CCCCC2)n1)N/N=C\c1ccncc1	none
OCc1ccccc1O[C@@H]1O[C@H](CO)[C@@H](O)[C@H](O)[C@H]1O	none
COc1cn2c(cc1=O)C(=O)N(CCNC(=O)c1ccc(Cl)cc1Cl)CC2	none
O=C(c1ccc2nsnc2c1)N1CCN(C2c3ccccc3-c3ccccc32)CC1	none
COc1cccc(CNC(=O)CS(=O)(=O)c2cccs2)c1	none
N=c1c2cnn(-c3ccccc3)c2ncn1/N=C\c1ccc([N+](=O)[O-])cc1	RMI-FANCM inh 39
NNC(=O)C1C(C(=O)NN)C1c1ccccc1 (centres undefined)	none
CN(C)C(CNS(=O)(=O)c1ccc(Cl)cc1)c1ccco1 (centres undefined)	none
Oc1c(Br)cc(Br)cc1C=Nc1ccc(-c2ccccc2)cc1	none
COc1ccc(-c2c3c(nc4sc(C(=O)Nc5ccc(F)cc5)c(N)c24)CC(C)(C)CC3=O)cc1	none
CCOC(=O)Cn1c(=NC(=O)c2ccn(CC)n2)sc2cc(S(C)(=O)=O)ccc21	none
CCc1cccc(NC(=O)Cn2c(=O)n(CCCCC(=O)NC3CCCC3)c(=O)c3ccccc32)c1	none
CN(C)c1ccc(C(CNC(=O)C23CC4CC(CC(C4)C2)C3)N2CCN(c3ccccc3)CC2)cc1 (centres undefined)	none
O=C(c1ccco1)N1CCN(C(=O)C2CCCN(c3ccc(-c4ccc(Cl)cc4)nn3)C2)CC1 (centres undefined)	none
COc1ccc(-c2csc(CN3CCN(C(=O)c4c(F)cccc4Cl)CC3)n2)cc1	none
COc1cccc2cc(C(=O)Nc3nnc(-c4ccc5c(c4)OCO5)o3)oc12	none
Cc1c(S(=O)(=O)CCNC(=O)Nc2ccccc2Cl)c2ccccc2n1C	none
O=C(Nc1nccs1)c1cn(Cc2ccc(F)cc2)cc2c(=O)n(-c3ccccc3)nc1-2	none
Cc1nc(-n2nc(-c3cccs3)cc2NC(=O)c2cc3ccccc3o2)[nH]c(=O)c1C	none
ClCc1nnc(-c2c[nH]c3ccccc23)o1	none
CCCCOc1ccc(C(=O)Nc2sc3c(c2C#N)CCN(C(=O)OCC)C3)cc1	none
C=C(C)[C@@H]1CC[C@]2(CO)CC[C@]3(C)[C@H](CCC4[C@@]5(C)CC[C@H](O)C(C)(C)C5CC[C@]43C)C12 (some centres undefined)	none
Cc1ccc(Nc2nc(NC3CC(C)(C)NC(C)(C)C3)nc(N3CCOCC3)n2)cc1C	none
